Source: PubChem BioAssay (several laboratories)
HIF-2a inh = inhibitors of HIF-2a; inhibition, % at 18.8 µM; 360,000 compounds, 0.72% hits; 786-0 RCC cells HIF-2a reporter, luciferase luminescence, overnight; AID 624352;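 active means inhibition of the luminescence signal of 40% or more relative to plate controls, in a single-dose primary screen at 18.75 µM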
TRPM1 prom inh = reduces MITF-dependent TRPM1 promoter luciferase signal | SK-MEL-5 TRPM1 promoter luciferase, 24 h | inhibition, % at 12.5 µM | 330,000 compounds, 0.83% hits;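 active means mean inhibition across replicates of 60% or more, whatever share of single replicates reaches that level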
Shn3 inh set2 = inhibitors of Schnurri-3 3'UTR reporter in osteoblasts; 360,000 compounds, 0.52% hits; inhibition, % at 12.5 µM; AID 588674; Clone20 osteoblast Shn3 3'UTR firefly luciferase, 24 h;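 active means mean inhibition of at least 75% with every replicate also reaching 75%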;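 further: 0% = median of neutral control wells and 100% = pilot-screen positive control compound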
Peg3 promoter = Peg3 promoter activity inhibition; HeLa PEG-Prom luciferase reporter, luminescence, overnight; inhibition, % at 20 µM; 360,000 compounds, 1.7% hits; AID 588405;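 active means inhibition of at least 50% at 20 µM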
KKLEB tox = reduces viability of KKLEB cystic fibrosis airway cells | 360,000 compounds, 0.36% hits | AID 602141 | KKLEB CF airway cells viability, ATPlite luminescence, overnight; stronger effect = lower value; cells stimulated with P. aeruginosa culture filtrate | activity change (cytotoxicity), % at 5 µM;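 active means corrected activity change at or below -50% at 5 µM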
CF NFkB block = cystic fibrosis NF-kB activation inhibition; KKLEB NF-kB-GFP reporter, PAF-induced, GFP fluorescence overnight; inhibition, % at 5 µM; 360,000 compounds, 0.86% hits;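 active means at least 50% inhibition at 5 µM, scaled per plate between neutral and stimulator controls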;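 further: PAF is a Pseudomonas aeruginosa culture filtrate used as stimulus; plate controls were PAF-stimulated DMSO wells for no effect and unstimulated DMSO wells for full effect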
Mdm2 MdmX conf = Mdm2/MdmX (human) interaction inhibition, confirmed; shares compounds with HIF-2a inh; SaOS-2 split-luciferase Mdm2/MdmX complementation, luminescence; inhibition, % at 8 µM; 740 compounds, 99% hits; AID 504601;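 active means mean inhibition of the luminescence signal across two replicates at or above 26 percent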
HIF-2a conf = HIF-2a inhibition, single concentration confirmation | 1,800 compounds, 56% hits | shares compounds with HIF-2a inh | inhibition, % at 18.8 µM | 786-0 RCC cells, HIF-2a luciferase reporter luminescence, overnight | AID 651580;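 active means mean inhibition across four replicates of at least 40 percent at the single tested concentration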
HIF-1a cs = counter-screen for HIF-2a inhibitors: HIF-1a inhibition in MiaPaCa-2 cells; shares compounds with HIF-2a inh; MiaPaCa-2 HIF-1a luciferase reporter, desferoxamine, overnight; inhibition, % at 18.8 µM; 1,800 compounds, 72% hits;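 active means mean inhibition of the reporter signal across four replicates at the single tested dose of 50% or more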
Active calls of the source: *; nt = no result shown. Shown are actives, neighbours in structure and some others; about 2.8% of the full set was active somewhere.

SMILES	HIF-2a inh	TRPM1 prom inh	Shn3 inh set2	Peg3 promoter	KKLEB tox	CF NFkB block	HIF-2a conf	HIF-1a cs	others
COc1ccc(CNc2ncc(-c3ccc(F)cc3)n2C)c2ccccc12	41*	53	35	59*	-5	4	93*	104*
Cc1cccc(NC(=O)/C=C/c2ccc([N+](=O)[O-])s2)c1	49*	95*	91*	107*	-33	-27	-163	103*
COc1cc(CCC(=O)OCC(=O)N(CC(C)C)C2CCS(=O)(=O)C2)cc(OC)c1OC (stereo not given)	14	3	-3	-9	5	1	nt	nt
Cc1ccc(S(=O)(=O)N2CCN(C(=O)COC(=O)c3oc4ccccc4c3C)CC2)cc1	9	8	22	9	-17	11	nt	nt
C=CC(C)(C)c1c(O)c(CC=C(C)C)c(O)c2c(=O)c3ccc(O)c(O)c3oc12	10	nt	89*	61*	-7	54*	nt	nt	Mdm2 MdmX conf=97*
Cc1ccc(NC(=O)CCN2CCCCC2)cc1	61*	5	25	34	-3	-6	55*	73*
COC(CNC(=O)c1cccnc1)OC	8	2	-6	18	-1	-17	nt	nt
O=C(COC(=O)c1ccc[nH]c1=O)Nc1ccc(N2CCCCC2)cc1	91*	78*	79	29	0	-1	95*	74*
O=C(COC(=O)c1ccc(NS(=O)(=O)c2ccc(F)c(F)c2)cc1)NCC1CCCO1 (stereo not given)	45*	-1	-9	14	9	-5	-9	13
COc1ccc2nc(C)cc(N/N=C/c3ccc(F)cc3)c2c1	87*	86*	54	103*	-77*	28	nt	nt	Mdm2 MdmX conf=103*
O=C1/C(=C/c2ccccc2[N+](=O)[O-])COc2ccccc21	61*	85*	31	106*	-71*	86*	-104	103*
CCn1c2ccccc2c2cc(NC(=O)COC(=O)c3ccc(O)cc3)ccc21	-3	10	-24	-8	12	-20	nt	nt
COc1ccccc1COCC(O)CNCCc1ccc(C(F)(F)F)cc1 (stereo not given)	9	-9	-2	-12	-18	1	nt	nt
CN(Cc1c(C(=O)N/N=C/c2ccc(F)cc2)nnn1-c1nonc1N)C1CCCCC1	5	-3	1	2	-8	3	nt	nt
COc1ccc(-c2cc3c(=O)n(CC(=O)NCCCN4CCC(N5CCCCC5)CC4)nc(C)n3n2)cc1	1	72*	-19	6	18	-10	nt	nt	Mdm2 MdmX conf=73*
CCC(=O)Nc1nnc(S(=O)(=O)N(C)c2cc(C)cc(C)c2)s1	13	8	6	19	-16	-1	nt	nt
Fc1ccc(Sc2nc(-c3ccccc3)nnc2C(F)(F)F)cc1	85*	19	14	84*	-6	9	26	89*
CC(C)N(C(=O)CSc1nc2ccccc2n1-c1ccccc1)C(C)C	-4	11	10	17	-21	6	nt	nt
NCCCCCc1nnc(SCc2ccccc2Cl)o1	68*	25	26	13	-1	-20	83*	68*
COc1ccc(C(=O)NCCCN2CCOCC2)cc1OC	3	0	13	6	-9	-1	nt	nt
COc1ccccc1C(=O)NNC(=O)C(=O)NC1CCCCC1	14	1	10	9	-3	-10	nt	nt
CN1CCN(c2ccc([N+](=O)[O-])cc2C(=O)N2CCOCC2)CC1	0	1	-7	8	-9	-4	nt	nt
Cc1cc(C(C)(C)CC(C)(C)C)ccc1OCCOCC[N+](C)(C)Cc1ccccc1	-11	96*	88*	102*	-22	63*	nt	nt	Mdm2 MdmX conf=103*
CCOc1ccc(-c2c(C#N)c(N)nc3sc(C(=O)c4ccccc4)c(N)c23)cc1	72*	8	19	7	-31	12	0	63*
C=CCn1c(C)cc(C(=O)CSc2ccc(NC(C)=O)cc2)c1C	50*	-23	-14	-94	-8	8	67*	43
SMILES	HIF-2a inh	TRPM1 prom inh	Shn3 inh set2	Peg3 promoter	KKLEB tox	CF NFkB block	HIF-2a conf	HIF-1a cs	others
Cn1c(CCN2CCCCC2)nc2cc(NC(=O)COc3ccc(Cl)cc3)ccc21	2	-25	-20	20	-11	-5	nt	nt
CCOC(=O)CN(C)Cc1cn(C)nc1-c1ccc(Oc2ccccc2)cc1	14	-1	1	7	-3	0	nt	nt
O=C1C=CC(=O)N1c1cccc(-c2ccccc2)c1	76*	-10	61	109*	5	8	68*	40
COc1ccc(Oc2ccc(/C=C/C(=O)c3ccc(O)cc3)cc2[N+](=O)[O-])cc1	91*	81*	53	108*	-20	35	37	104*
CC1CN(C(=O)c2ccc(NS(=O)(=O)c3ccc(F)c(F)c3)cc2)CC(C)O1 (stereo not given)	12	4	-7	14	-33	6	nt	nt
C[C@@H]1CN([C@H](C)CO)C(=O)c2c(c3ccccc3n2C)-c2ccccc2CO[C@H]1CN(C)C(=O)CCC(F)(F)F	3	nt	-11	1	-8	6	nt	nt
CC12CCC(=O)C=C1CCC1C2CCC2(C)C1CCC2(O)C(=O)CO (stereo not given)	6	7	7	-24	27	24	nt	nt
C=C/C(C)=C/CC1C(=C)CCC2C(C)(C(=O)O)CCCC12C (stereo not given)	10	-1	-23	7	3	-6	nt	nt
CN(C)c1ccc(-c2cc(O)c3ncccc3c2)cc1	-213	-21	72	-146	-2	-18	nt	nt
Cc1nc2cc(-c3cccc(F)c3)nn2c(C)c1CCC(=O)NC(C)c1ccc2c(c1)OCCO2 (stereo not given)	46*	7	35	-10	-15	-10	72*	42
COc1ccc(Cc2nc3ccc(C(=O)NCC4COCCO4)cc3o2)cc1OC (stereo not given)	-21	-1	-2	-6	-15	6	nt	nt
